Inconclusive results are not listed. Activity calls are given as the source filed them. The calls were made as follows: active = hit-call score of the fitted dose curve at least 0.9, where 1 is the maximum; inconclusive = response in the unintended direction; inactive = score below 0.9.

Sequence of Hepatocyte nuclear factor 4-alpha (Homo sapiens) (P41235 whole entry, looked up): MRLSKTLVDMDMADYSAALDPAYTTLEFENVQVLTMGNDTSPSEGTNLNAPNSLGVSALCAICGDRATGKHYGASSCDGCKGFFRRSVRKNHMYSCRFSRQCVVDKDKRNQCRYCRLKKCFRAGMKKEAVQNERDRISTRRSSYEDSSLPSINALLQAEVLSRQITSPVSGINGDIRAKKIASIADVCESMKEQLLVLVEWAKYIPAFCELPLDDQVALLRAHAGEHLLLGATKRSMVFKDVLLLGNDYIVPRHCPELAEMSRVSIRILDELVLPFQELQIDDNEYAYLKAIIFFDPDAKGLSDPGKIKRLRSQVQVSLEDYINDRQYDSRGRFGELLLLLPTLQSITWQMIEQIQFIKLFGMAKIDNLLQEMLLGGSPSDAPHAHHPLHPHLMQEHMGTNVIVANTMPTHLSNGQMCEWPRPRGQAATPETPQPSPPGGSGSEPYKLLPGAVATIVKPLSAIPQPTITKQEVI

The target of this assay is Hepatocyte nuclear factor 4-alpha (Homo sapiens) (UniProt P41235). Nature of the assay: ATG_HNF4a_TRANS: Attagene TRANS-FACTORIAL HepG2 Assay for human Hepatocyte Nuclear Factor 4 alpha (HNF4a) (AID 2282982). To be noted: HepG2 HNF4a transactivation reporter, mRNA readout. As to the method:
ATG_TRANS is a cell-based, multiplexed-readout assay that uses HepG2, a human liver cell line, with measurements taken at 24 hours after chemical dosing in a 24-well plate.ATG_HNF4a_TRANS is one of 30 assay component(s) measured or calculated from the ATG_TRANS assay. It is designed to make measurements of mRNA induction, a form of inducible reporter, as detected with fluorescence intensity signals by Reverse transcription polymerase chain reaction (RT-PCR) and Capillary electrophoresis technology.Data from the assay component ATG_HNF4a_TRANS was analyzed into 1 assay endpoint. This assay endpoint, ATG_HNF4a_TRANS, was analyzed in the positive analysis fitting direction relative to DMSO as the negative control and baseline of activity. Using a type of inducible reporter, measures of mRNA for gain-of-signal activity can be used to understand the reporter gene at the transcription factor-level as they relate to the gene HNF4A. Furthermore, this assay endpoint can be referred to as a primary readout, because this assay has produced multiple assay endpoints where this one serves a reporter gene function. To generalize the intended target to other relatable targets, this assay endpoint is annotated to the nuclear receptor intended target family, where the subfamily is orphan.
Human liver HepG2 cells are transiently transfected with multiple reporter transcription units (MRTUs) in 6-well plates using FuGene 6 reagent (Roche; 3 ml FuGene/1 mg DNA). The MRTU constructs are regulated by a cis-regulating element (promoter). […] A major difference between the CIS and TRANS system is that in CIS activities of endogenous TFs are measured, whereas the TRANS assay evaluates changes in activities of exogenous, chimeric NR-Gal4 proteins. […] At the end of 24 hour incubation, total RNA was isolated using TriZol reagent (Invitrogen). The isolated RNA is then reverse-transcribed using oligo(dT) primer and Mo-MLV reverse transcriptase (Invitrogen) with DNAse I (Ambion) treatment for 30 min. The one-tenth of the produced cDNA was amplified by PCR using Taq DNA polymerase (Invitrogen) and two reporter sequence-specific primers. The PCR products were fluorescently labeled by primer extension with 6-arboxyfluorescein (6-FAM) 5'-labeled reporter sequence-specific primer (2 min at 95 C, 20 s at 68 C and 10 min at 72 C) and these products were digested with 5U of HpaI (New England Biolabs) for 2h at 37 C. The fragments were purified using Qiaquick PCR columns (Qiagen), analyzed on an ABI 3130xL genetic analyzer (Applied Biosystems) with peak positions identified by using a set of X-rhodamine (ROX)-labeled MapMarker1000 molecular weight standards (BioVentures). The raw capillary electrophoresis data was processed using Attagraph software (Attagene).
As to `C=CC(=O)OCC(CC)(COC(=O)C=C)COC(=O)C=C`, the result was inactive.

Take `CNC(=O)Oc1ccc(N(C)C)c(C)c1`: the call was inactive.

In the case of `CCN(CC)C1CCCCC1`, the molecule was called inactive. Regarding `CCCCOCC1CO1` (stereo not given), the molecule was classed as inactive. On to `N#Cc1ccc(O)cc1`, for which the call was inactive.

In the case of `CCOP(=S)(OCC)SCS(=O)(=O)CC`, the molecule was classed as inactive. As for `CCCCC(CC)COP(=O)(Oc1ccccc1)Oc1ccccc1` (stereo not given), the result was inactive. For `O=C(O)C1C(C(=O)O)C2(Cl)C(Cl)=C(Cl)C1(Cl)C2(Cl)Cl` (stereo not given), the molecule was classed as inactive. For `CCCCCCCc1ccc(O)cc1`, the molecule was classed as inactive. Then `CCCCN(CC)C(=O)SCCC`, with “inactive”; and `O=C(O)CF`, with “inactive”.

As to `N#C/C=C/c1ccccc1`, the result was inactive. Regarding `OCC(F)(F)OC(F)(F)C(F)(F)OC(F)(F)C(F)(F)OC(F)(F)F`, the molecule was called inactive. `Nc1ccc([N+](=O)[O-])cc1Cl`: the molecule was classed as inactive.

Turning to `Nc1ccc(Sc2ccc(N)cc2)cc1`, the call was inactive. The same measure for `Oc1ccccc1Br`: “inactive”; for `CCCCN(CCCC)SN(C)C(=O)Oc1cccc2c1OC(C)(C)C2`: “inactive”. With `O=C(O)C=CC(F)(C(F)(F)F)C(F)(F)F`, the outcome was inactive.

`CCC1(c2ccccc2)C(=O)N=C(O)NC1=O` (stereo not given): the call was inactive.

Consider `CCOP(=S)(OCC)SCn1nnc2ccccc2c1=O`, for which the molecule was called inactive. For `Cc1ccc2c(c1N)C(=O)c1ccccc1C2=O`, the outcome was inactive.

Turning to `CCN(CC)c1ccccc1`, the call was inactive. Take `COP(=O)(CCC(=O)NCO)OC`: the call was inactive.

Regarding `Nc1cc2c3c(c1)C(c1ccccc1)=N[C@@H](NC(=O)c1cccnc1)C(=O)N3CC2`, the outcome was inactive. With `O=c1ssc(Cl)c1Cl`, the molecule was classed as inactive. Then `Cc1cccc(N)c1`, with “inactive”. For the molecule `Cc1ccc([N+](=O)[O-])cc1C`, the molecule was called inactive. On to `c1ccc2c(c1)Nc1ccccc1S2`, for which the molecule was called inactive. As for `C/C(=N\NC(=O)Nc1cc(F)cc(F)c1)c1ncccc1C(=O)O`, the molecule was called inactive. The same measure for `OCC(F)(F)OC(F)(F)C(F)(F)OC(F)(F)C(F)(F)OC(F)(F)CO`: “inactive”.

For the molecule `O=C(O)C(F)(F)C(F)(F)C(=O)O`, the molecule was classed as inactive. Turning to `CC1=C(C(=O)Nc2ccccc2)S(=O)(=O)CCO1`, the call was inactive.

`FC(F)(F)C(F)(C(F)(F)F)C(F)(F)C(F)(F)CC1CO1` (stereo not given): the molecule was called inactive. In the case of `COC(N)=O`, the molecule was called inactive. Take `O=C(O)C(F)(F)OC(F)(F)C(F)(F)OC(F)(F)F`: the result was inactive. Take `CC(O)C(F)(F)C(F)(F)F` (stereo not given): the result was inactive. Then `CCOC(=O)c1ccccc1C(=O)OCC`, with “inactive”. Turning to `O=S(=O)(F)C(F)(F)C(F)(F)C(F)(F)C(F)(F)C(F)(F)C(F)(F)C(F)(F)C(F)(F)F`, the outcome was inactive.

On to `COCCOCCO`, for which the result was inactive.

Turning to `CC(O)C#N` (stereo not given), the molecule was called inactive.

For the origin of these results see PubChem BioAssay (EPA / NIEHS).
